# Measurements reported in the supplement of paper PMC10981050.
# Values joined by “and” are separate entries in the source; they are usually repeats but may differ in a detail not shown here. Equal entries are not always repeated. Structures can show the parent of a compound that is named as a salt.
# Experiments:
# Assay in all cases: cell viability relative to vehicle control; higher = less cytotoxic
# Details in all cases: 10 µM
# [1] = test system: K562
# Method in brief: (§1)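 CRISPR-edited mutant clones and isogenic wild-type clones from four leukaemia lines were screened against Selleck bioactive, kinase and epigenetic probe libraries, with identity-inconsistent compounds excluded. Each compound was acoustically dispensed at a single 10 µM dose into 384-well plates holding 2000 cells in 50 µL medium per well. After 48 h the supernatant was removed and CellTiter-Glo luminescence was read. Viability was expressed as percent of the on-plate vehicle control and analysed in Genedata Screener.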
# [2] = test system: MARIMO
# Method in brief: as §1
# [3] = test system: MOLM14
# Method in brief: as §1
# [4] = test system: OCI-AML2
# Method in brief: as §1
Structure (SMILES),cell viability ([1]; SRSF2 genotype: SRSF2 P95H/wt),cell viability ([1]; SRSF2 genotype: SRSF2 wt/wt) [%],cell viability ([2]; SRSF2 genotype: SRSF2 P95H/wt) [%],cell viability ([2]; SRSF2 genotype: SRSF2 wt/wt) [%],cell viability ([3]; SRSF2 genotype: SRSF2 P95H/wt) [%],cell viability ([3]; SRSF2 genotype: SRSF2 wt/wt) [%],cell viability ([4]; SRSF2 genotype: P95H/wt) [%],cell viability ([4]; SRSF2 genotype: wt/wt) [%]
OC[C@H]1O[C@H](OC[C@H]2O[C@H](OC[C@H]3O[C@H](O[C@]4(CO)O[C@H](CO)[C@@H](O)[C@@H]4O)[C@H](O)[C@@H](O)[C@@H]3O)[C@H](O)[C@@H](O)[C@H]2O)[C@H](O)[C@@H](O)[C@H]1O [Stachyose],106% and 100%,99.7,102,109,97.3,105,94.5,93.5
NC(N)=N/N=C/c1c(Cl)cccc1Cl [Guanabenz (WY-8678) Acetate],81.4% and 86.5%,84,83.3,83.3,84.1,86.5,89.6,88.1
COc1ccc2[nH]c([S@@+]([O-])Cc3ncc(C)c(OC)c3C)nc2c1 [Esomeprazole sodium],98.5% and 100%,94.4,98.8,99.8,97.4,90.9,96,91.8
N#Cc1ccc2ncnc(NCCc3ccccc3)c2c1 [Senexin A],85% and 87.1%,92.4,91.8,94,77.1,95.1,58.2,63
O=C1C(Cl)=C(N2CCOCC2)C(=O)N1c1ccc(Cl)c(Cl)c1,97.9% and 96%,97.4,88.2,109,87,94,83.3,96.4
COc1cc2c(cc1O)C[C@H]1c3cc(O)c(OC)cc3CC[N@@+]1(C)C2 [Phellodendrine],104% and 97.8%,102,98.9,98.7,111,102,101,96.4
CC(=O)O[C@H](CC=C(C)C)C1=CC(=O)c2c(O)ccc(O)c2C1=O [Acetylshikonin],4.63% and 1.27%,1.38,0.73,0.66,0.73,0.53,0.72,0.59
C[C@H]1COc2c(N3CCN(C)CC3)c(F)cc3c(=O)c(C(=O)O)cn1c23 [Levofloxacin (Levaquin)],95.5% and 83.8%,87.5,90.4,101,95.2,88,87.3,88.3
NS(=O)(=O)c1cc2c(cc1Cl)NC(C(Cl)Cl)NS2(=O)=O (stereo not drawn) [Trichlormethiazide (Achletin)],102% and 101%,102,108,99.7,94.7,106,112,110
CN(C)CC[C@H](CSc1ccccc1)Nc1ccc(S(=O)(=O)NC(=O)c2ccc(N3CCN(Cc4ccccc4-c4ccc(Cl)cc4)CC3)cc2)cc1[N+](=O)[O-],49.5% and 28.1%,72.7,0.46,1.66,0.15,2,0.19,3.31
COC(=O)C1=CO[C@@H](O[C@@H]2O[C@H](CO)[C@@H](O)[C@H](O)[C@H]2O)[C@@H]2[C@@]3(C)O[C@H]3[C@@H](O)[C@]12O [Sesamoside],101% and 102%,104,102,98.4,109,105,104,107
CCS(=O)(=O)Nc1ccc(Oc2ccc(F)cc2F)c(-c2cn(C)c(=O)c3[nH]ccc23)c1 [ABBV-075 (Mivebresib)],20.9% and 13.8%,33.2,7.17,9.37,1.9,1.8,7.64,13.5
C[C@@H]1CN(CC(=O)Nc2ccc3c(c2)Cc2cccc(-c4cc(=O)cc(N5CCOCC5)o4)c2S3)C[C@H](C)O1,98.9% and 102%,99.1,82.9,86.9,56.9,55.8,51.3,64.2
COc1ncc(-c2cc(-c3ncc(CN4C[C@@H](C)O[C@@H](C)C4)o3)c3cn[nH]c3c2)cc1NS(C)(=O)=O,53.5% and 58.5%,61.2,42.6,37.1,23.5,27.3,13.1,25.8
O=C(O)CCCNC(=O)c1cccnc1 [Pikamilone],109% and 105%,119,97.1,105,99.9,106,114,118
[I-].[K+] [Potassium iodide],100% and 96%,100,107,105,106,100,102,112
CC(=O)O[C@@]12CO[C@@H]1C[C@H](O)[C@@]1(C)C(=O)[C@H](O)C3=C(C)[C@@H](OC(=O)[C@H](O)[C@@H](NC(=O)OC(C)(C)C)c4ccccc4)C[C@@](O)([C@@H](OC(=O)c4ccccc4)[C@H]21)C3(C)C [Docetaxel (Taxotere)],25.3% and 36.8%,34.7,6.89,5.5,7.8,4.57,7.58,13.3
"OCc1ccccc1O[C@@H]1O[C@H](CO)[C@@H](O)[C@H](O)[C@H]1O [Salicin (Salicoside, Salicine)]",101% and 103%,110,103,106,99.7,104,105,112
C=C(Cc1ccccc1Cl)C(=O)OCC,95.9% and 107%,91.8,107,100,96.2,98.2,106,101
CCNC(=O)c1[nH]nc(-c2cc(Cl)c(O)cc2O)c1-c1ccc(OC)cc1,19.1% and 31.3%,23.6,33.6,28.2,2.11,1.17,12.6,19.3
Cc1ccccc1CN1C(=O)C2=C(CCN(Cc3ccccc3)C2)N2CCN=C12,48.2% and 48%,44.5,46.4,43.9,36.8,44.5,29.3,32

Structure (SMILES),cell viability ([1]; SRSF2 genotype: SRSF2 P95H/wt),cell viability ([1]; SRSF2 genotype: SRSF2 wt/wt) [%],cell viability ([2]; SRSF2 genotype: SRSF2 P95H/wt) [%],cell viability ([2]; SRSF2 genotype: SRSF2 wt/wt) [%],cell viability ([3]; SRSF2 genotype: SRSF2 P95H/wt) [%],cell viability ([3]; SRSF2 genotype: SRSF2 wt/wt) [%],cell viability ([4]; SRSF2 genotype: P95H/wt) [%],cell viability ([4]; SRSF2 genotype: wt/wt) [%]
O=C(O)Cc1cccc2ccccc12 [1-Naphthaleneacetic acid],98% and 100%,98.1,95.7,98.3,106,97.5,104,97.4
Cc1cc(C)nc(NS(=O)(=O)c2ccc(N)cc2)n1 [Sulfamethazine Sodium Salt],105% and 99.9%,102,106,106,100,106,88.5,113
CCCCCCCCCC(C)=O [Methylnonylketone],93.2% and 96.8%,96.3,96.2,101,97.7,99.7,99.5,97.2
O=C(O)c1ccc(Nc2ncc3c(n2)-c2ccc(Cl)cc2C(c2c(F)cccc2F)=NC3)cc1,66.5% and 78.8%,68.1,80.4,88.1,51.4,35.4,41.3,38.8
Cc1nc(Nc2ncc(C(=O)Nc3cc(NC(=O)c4cccc(C(F)(F)F)c4)ccc3C)s2)cc(N2CCN(CCO)CC2)n1,11.4% and 16%,20.1,50,63,12.2,13.8,55.5,57.3
Cc1ncc(NC(=O)c2cccc(C(F)(F)F)c2)cc1-c1cnc(OC2CCOCC2)c(N2CCOCC2)c1,61.6% and 73.4%,71.2,41.2,40.3,48.2,40.7,30.6,39
Nc1ncnc2c1ncn2C1OC(COP(=O)(O)OP(=O)(O)O)C(O)C1O (stereo not drawn),111% and 110%,107,91.2,90.7,101,95,96.3,99.9
Nc1c(CC(=O)O)cccc1C(=O)c1ccccc1 [Amfenac Sodium (monohydrate)],103% and 98.3%,93.7,94.7,101,91.5,95.9,88.5,99.8
O=c1ccc2cc(O)ccc2o1 [6-Hydroxycoumarin],99.5% and 104%,102,99,90.9,104,101,97.9,99
CC1(C)S[C@@H]2[C@H](NC(=O)Cc3ccccc3)C(=O)N2[C@H]1C(=O)O [Penicillin G Sodium],100% and 92%,99.5,98.5,107,96.9,103,91.9,109
O=C(O)CCCC[C@@H]1CCSS1 (racemic) [Thioctic acid],94.1% and 87.7%,88.3,93.1,99.4,92.8,94.1,97.1,98.9
CC1OC(OC2C(OC3CCC4(C)C(CCC5(C)C4CC=C4C6CC(C)(C)CCC6(C(=O)OC6OC(COC7OC(CO)C(O)C(O)C7O)C(O)C(O)C6O)CCC45C)C3(C)CO)OCC(O)C2O)C(O)C(O)C1O (stereo not drawn) [Dipsacoside B],101% and 103%,104,97.5,98.2,106,98.3,101,103
Cc1c(F)cc(C(=O)NC2CC2)cc1-c1ccc(C(=O)NCC(C)(C)C)cn1 [Losmapimod],92% and 93.7%,97.8,95.7,103,94.1,100,86.7,95.5
OC(c1ccccc1)(c1ccccc1)C12CC[N+](CCOCc3ccccc3)(CC1)CC2 [Umeclidinium bromide],81.8% and 94.9%,89.5,76.2,90.9,86.5,81.6,75.6,85.1
CS(=O)(=O)c1ccc(-c2nnc(/C=C/c3nnc(-c4ccc(C#N)cc4)o3)n2-c2ccccc2Cl)nc1,105% and 94.2%,101,104,108,106,103,99,110
CCC[C@H](NC(=O)/C(C#N)=C/c1cccc(Br)n1)c1ccccc1 [Degrasyn (WP1130)],11.2% and 17.4%,9.59,2.97,1.3,0.32,0.25,0.67,0.8
Cc1cccc(Oc2cnc(=O)[nH]c2)c1,97.7% and 96%,99.4,94.2,97,100,97.4,103,101
Cc1c(C)c2c(c(C)c1O)CCC(C)(CCCC(C)CCCC(C)CCCC(C)C)O2 (stereo not drawn) [Vitamin E],96.5% and 100%,108,106,104,105,104,106,100
O=c1[nH]cnc2c1ncn2[C@H]1C[C@H](O)[C@@H](CO)O1 [2'-Deoxyinosine],120% and 113%,116,104,107,105,118,103,111
CCCCCCCCOC(=O)c1cc(O)c(O)c(O)c1 [Octyl gallate],47.3% and 44.6%,58.7,32.3,51,48.4,28.9,52.9,56.1
